Read-out in assay [1]: Thyroid Hormone Responsive (THRSP), THRSP (gene 7069)
Put plainly: LTEA_HepaRG_THRSP: Life Technologies and Expression Analysis (LTEA) Assay for Thyroid Hormone Responsive (THRSP) using HepaRG (AID 2283536; active = hit-call score of the fitted dose curve at least 0.9, where 1 is the maximum; inactive = score below 0.9). The following applies: mRNA level, 48 h; actives raise or lower the signal. In outline: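 THRSP transcript quantified by Fluidigm qRT-PCR against three housekeeping genes after 48 h chemical exposure of HepaRG cells in serum-free induction medium; eight-point half-log series, top 100 uM, 0.5% DMSO vehicle, duplicate wells.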

Read-out in assay [2]: Cellular tumor antigen p53 (Homo sapiens) (UniProt P04637)
Put plainly: LTEA_HepaRG_TP53: Life Technologies and Expression Analysis (LTEA) Assay for Tumor Protein P53 (TP53) using HepaRG (AID 2283537; active = hit-call score of the fitted dose curve at least 0.9, where 1 is the maximum; inactive = score below 0.9). To be noted: mRNA level, 48 h; actives raise or lower the signal. In outline: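 Gain or loss of TP53 mRNA signal is scored relative to 0.5% DMSO after 48 h chemical treatment of HepaRG liver cells, tested in duplicate at eight half-log concentrations up to 100 uM.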

Read-out in assay [3]: UDP glucuronosyltransferase (UGT1A1), UGT1A1 (gene 54658)
The experiment in a line: LTEA_HepaRG_UGT1A1: Life Technologies and Expression Analysis (LTEA) Assay for UDP glucuronosyltransferase (UGT1A1) using HepaRG (AID 2283538; active = hit-call score of the fitted dose curve at least 0.9, where 1 is the maximum; inactive = score below 0.9). To be noted: mRNA level, 48 h; actives raise or lower the signal. In outline: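 HepaRG, 48 h chemical exposure (top 100 uM, half-log 8-pt, 0.5% DMSO vehicle), duplicate wells; qRT-PCR (TaqMan, Fluidigm array) for UGT1A1 mRNA, housekeeping-normalized; bidirectional curve fit vs DMSO baseline.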

Read-out in assay [4]: UDP glucuronosyltransferase (UGT1A6), UGT1A6 (gene 54578)
The experiment in a line: LTEA_HepaRG_UGT1A6: Life Technologies and Expression Analysis (LTEA) Assay for UDP glucuronosyltransferase (UGT1A6) using HepaRG (AID 2283539; active = hit-call score of the fitted dose curve at least 0.9, where 1 is the maximum; inactive = score below 0.9). To be noted: mRNA level, 48 h; actives raise or lower the signal. In outline:
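HepaRG, 48 h post-plating switch to serum-free induction medium; chemical 48 h, 100 uM top, half-log x8, duplicate, 0.5% DMSO. Phenobarbital 1mM induction control. UGT1A6 mRNA by TaqMan qRT-PCR; gain/loss fit vs DMSO.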

Read-out in assay [5]: X-box binding protein 1 (XBP1), XBP1 (gene 7494)
The experiment in a line: LTEA_HepaRG_XBP1: Life Technologies and Expression Analysis (LTEA) Assay for X-box binding protein 1 (XBP1) using HepaRG (AID 2283540; active = hit-call score of the fitted dose curve at least 0.9, where 1 is the maximum; inactive = score below 0.9). The following applies: mRNA level, 48 h; actives raise or lower the signal. The gist of the method: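 Transcript levels of XBP1, measured by qRT-PCR and normalised to three housekeeping genes, were fitted bidirectionally relative to 0.5% DMSO controls. Human HepaRG cells received eight-point half-log dilutions from 100 uM for 48 h.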

Assay [6] can be described thus: LTEA_HepaRG_LDH_cytotoxicity: Cytotoxicity Assessment in the Life Technologies and Expression Analysis (LTEA) Assay (AID 2283563). The gist of the method:
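Cells were thawed and plated for 48 h. Medium was then replaced with serum-free induction medium. Chemicals (8 half-log points, maximum 100 uM, 0.5% DMSO) were added in duplicate for 48 h, after which spent medium was assayed for LDH.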

Assay [7] is described as follows: ATG_XTT_Cytotoxicity: Cytotoxicity Assessment in the Attagene TRANS-FACTORIAL HepG2 Assay (AID 2283584). In outline: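 Cells: human HepG2, transiently transfected with MRTU reporter constructs. Exposure 24 h. Readout: XTT, cell number. Baseline/neg ctrl DMSO; loss-of-signal scored.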
Assay [8] can be described thus: TOX21_p53_BLA_p2_viability: Viability Assessment in the Tox21 HCT-116 p53 Agonism Beta-lactamase Assay, Phase 2 (AID 2283591).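 Also: compound exposure lasted 16 h at 37 °C; actives lower the ATP signal meaning cytotoxicity.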 The gist of the method: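 Cytotoxicity readout: CellTiter-Glo ATP luminescence, 30 min at room temperature, after the beta-lactamase read. Cells were HCT116 exposed 16 h at 37C to compounds pin-transferred at 217-fold dilution from DMSO stocks.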

The target of assay [9] is Cellular tumor antigen p53 (Homo sapiens) (UniProt P04637). Put plainly: TOX21_p53_BLA_p2_ratio: Tox21 HCT-116 p53 Agonism Beta-lactamase Assay, Ratio, Phase 2 (AID 2283592). The gist of the method:
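Plated HCT116 p53-bla cells (4000/well) received compound after 5 h, then 16 h at 37C/5% CO2. CCF4-AM added, 2 h RT. Ratio of 460 to 530 nm emission taken as the p53 reporter signal.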

For assay [10] the target is unchanged. The experiment in a line: TOX21_p53_BLA_p3_ratio: Tox21 HCT-116 p53 Agonism Beta-lactamase Assay, Ratio, Phase 3 (AID 2283596). In outline: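 Cells were seeded at 4000/well, rested 5 h at 37C, then dosed with DMSO compound solutions (217-fold dilution) for 16 h. CCF4-AM substrate was loaded for 2 h at room temperature, and the 460/530 nm emission ratio was fitted for gain of signal versus DMSO.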

Assay [11] is described as follows: TOX21_p53_BLA_p4_viability: Viability Assessment in the Tox21 HCT-116 p53 Agonism Beta-lactamase Assay, Phase 4 (AID 2283597).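 Also: hits lower the luminescence signal meaning cytotoxicity.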 In outline: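 Readout: ATP luminescence (CellTiter-Glo), measured 30 min after reagent addition at RT. The reagent followed a 2 h CCF4-AM incubation, and the cells had been exposed to compound for 16 h at 37C.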
The target of assay [12] is Cellular tumor antigen p53 (Homo sapiens) (UniProt P04637). The experiment in a line: TOX21_p53_BLA_p5_ratio: Tox21 HCT-116 p53 Agonism Beta-lactamase Assay, Ratio, Phase 5 (AID 2283599). In outline: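 Beta-lactamase reporter ratio (blue 460 nm over green 530 nm, 405 nm excitation) after 2 h CCF4-AM loading, in HCT-116 cells exposed 16 h at 37 C to compounds pinned at 217-fold dilution. Increases relative to DMSO baseline scored.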

Assay [13] can be described thus: TOX21_p53_BLA_p5_viability: Viability Assessment in the Tox21 HCT-116 p53 Agonism Beta-lactamase Assay, Phase 5 (AID 2283600). In outline:
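Workflow: seed 4000 cells per well, wait 5 h, add compounds (DMSO, 217-fold dilution), incubate 16 h, load CCF4-AM 2 h, add CellTiter-Glo, read luminescence after 30 min.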

Assay [14] concerns the target Cellular tumor antigen p53 (Homo sapiens) (UniProt P04637). The experiment in a line: TOX21_p53_BLA_p4_ratio: Tox21 HCT-116 p53 Agonism Beta-lactamase Assay, Ratio, Phase 4 (AID 2283601). In outline: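 Signal is the blue/green (460nm/530nm) ratio of cleaved versus uncleaved CCF4-AM substrate, read after 2 h substrate loading. Cells were HCT116 carrying the p53-responsive beta-lactamase reporter, dosed 16 h at 37C, 5% CO2; CellTiter-Glo measured in parallel.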

Assay [15] in a line: Tanguay_ZF_120hpf_MORT_legacy: (Legacy) Oregon State University Tanguay Lab 120 Hour Post-fertilization zebrafish Assay for Mortality (AID 2283633). The gist of the method: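 5D WT zebrafish, chorion removed 4 hpf; 1 embryo/well from 6 hpf; static exposure to 120 hpf, 28C, dark, sealed. Final DMSO 0.64%. Readout: binary mortality, brightfield, 24 + 120 hpf; DMSO as negative control.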

A short description of assay [16]: Tanguay_ZF_120hpf_YSE_legacy: (Legacy) Oregon State University Tanguay Lab 120 Hour Post-fertilization zebrafish Assay for Yolk Sac Edema (AID 2283634). In outline: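 Dechorionate (pronase, 4 hpf) → place one 6 hpf embryo per well → static compound exposure, sealed and foil-covered, 28C, to 120 hpf → record yolk sac edema as present or absent. Final DMSO 0.64%.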

Assay [17] is described as follows: Tanguay_ZF_120hpf_AXIS_legacy: (Legacy) Oregon State University Tanguay Lab 120 Hour Post-fertilization zebrafish Assay for Body Axis Malformation (AID 2283635). In outline: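 Chorion is removed with pronase at 4 hpf, then single 6 hpf embryos are dosed (final DMSO 0.64%) and held statically at 28C in sealed, foil-covered plates. At 120 hpf body axis malformation is recorded as present or absent.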

A short description of assay [18]: Tanguay_ZF_120hpf_SNOU_legacy: (Legacy) Oregon State University Tanguay Lab 120 Hour Post-fertilization zebrafish Assay for Snout Malformation (AID 2283637). The gist of the method:
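Binary snout-malformation call at 120 hpf in wild-type 5D embryos, chorion removed by pronase, under static exposure from 6 hpf at 28C (0.64% DMSO). Embryos dying by 24 or 120 hpf excluded.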

Assay [19] is described as follows: TOX21_p53_BLA_p3_viability: Viability Assessment in the Tox21 HCT-116 p53 Agonism Beta-lactamase Assay, Phase 3 (AID 2283593).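 Also: cells exposed to compound for 16 h before reading.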 The gist of the method: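 Cellular ATP was quantified by CellTiter-Glo luminescence, read after 30 min at room temperature. Beforehand, HCT116 cells (4000/well) received compound 5 h post-seeding, 217-fold diluted from DMSO, then incubated 16 h at 37C.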

Assay [20] in a line: Tanguay_ZF_120hpf_EYE_legacy: (Legacy) Oregon State University Tanguay Lab 120 Hour Post-fertilization zebrafish Assay for Eye Malformation (AID 2283636).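 Also: binary presence or absence of eye malformation scored by brightfield in 120 hpf larvae.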 In outline:
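Binary brightfield scoring of eye defects at 120 hpf after static exposure from 6 hpf of single pronase-dechorionated wild-type embryos (28C, 0.64% DMSO). Non-mortality endpoints omitted where embryos died; fit vs DMSO.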

As usually defined, the AC50 is the concentration at which the activity in the assay is half-maximal.

Results filed as inconclusive are left out. Calls of active or inactive are those of the source. The calls were made as follows, unless noted: active = hit-call score of the fitted dose curve at least 0.9, where 1 is the maximum; inconclusive = response in the unintended direction; inactive = score below 0.9.

Cellular tumor antigen p53 (Homo sapiens), sequence (P04637 whole entry, looked up): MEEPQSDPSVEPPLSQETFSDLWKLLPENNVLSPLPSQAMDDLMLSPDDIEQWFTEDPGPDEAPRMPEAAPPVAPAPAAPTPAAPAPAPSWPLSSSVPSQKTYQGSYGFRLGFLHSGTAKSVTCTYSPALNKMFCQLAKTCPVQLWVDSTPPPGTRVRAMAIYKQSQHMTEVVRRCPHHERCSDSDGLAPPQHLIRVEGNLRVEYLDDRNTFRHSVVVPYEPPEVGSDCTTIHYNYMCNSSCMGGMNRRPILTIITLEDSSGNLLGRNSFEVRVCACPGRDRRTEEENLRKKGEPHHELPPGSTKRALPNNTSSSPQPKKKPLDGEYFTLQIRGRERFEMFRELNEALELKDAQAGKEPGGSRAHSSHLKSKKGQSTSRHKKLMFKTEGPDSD

`CCOCCO`: the compound was classed as inactive in [1], in assay [2], in [3], in [4], in assay [5] and in assay [6]. In addition, the call in assay [7], in assay [8], in assay [9], in [10], in [11] and in [12] was inactive. In addition, the compound was called inactive in assay [13], in [14], in assay [15], in [16], in assay [17] and in [18].

As for `COc1ccc(/C=C/S(=O)(=O)NC(=O)c2ccc(C)cc2Cl)cc1`, the outcome in assay [1], in assay [2], in assay [3], in [4], in assay [5] and in [6] was inactive. The compound was called inactive in assay [7], in assay [8], in [19], in [13] and in [18]. The AC50 was 28 µM (active) in [9], 29 µM (active) in assay [10], 29.5 µM (active) in assay [12] and 21.2 µM (active) in assay [14].

As to `C=CCCCCCCCCC(=O)O`, the outcome in assay [1], in [2], in assay [3], in [4], in assay [5] and in assay [6] was inactive. The result in assay [7], in assay [8], in assay [9], in assay [19], in assay [11] and in assay [12] was inactive. Besides, the compound was classed as inactive in [13], in assay [14], in [15], in assay [16], in assay [17] and in assay [18].

Consider `CC1=CC(=O)CC(C)(C)C1`, for which the compound was classed as inactive in assay [1], in [2], in [3], in [4], in assay [5] and in assay [6]. The compound was called inactive in [8], in assay [9], in assay [19], in assay [10], in assay [11] and in [12]. For the same compound, the compound was classed as inactive in [13], in assay [14], in assay [15], in assay [17], in [20] and in assay [18].

Consider `CCOCCOCCOCCO`, for which the call in [1], in [2], in [3], in [4], in [5] and in [6] was inactive. Also, the result in assay [7], in assay [8], in assay [9], in assay [10], in [12] and in [14] was inactive. The result in assay [16] and in assay [18] was inactive.

Regarding `Clc1nc(Cl)c(Cl)c(Cl)c1Cl`, the compound was called inactive in assay [1], in assay [2], in [3], in assay [4], in [5] and in assay [6]. For the same compound, the call in assay [7], in [8], in assay [9], in assay [10], in assay [11] and in [12] was inactive. For the same compound, the compound was called inactive in assay [13], in [14], in assay [15], in assay [16], in assay [17] and in [20]. In assay [18], the result was inactive.

In the case of `O=C(O)c1cccc(Oc2ccccc2)c1`, the outcome in assay [1], in [2], in [3], in assay [4], in assay [5] and in [6] was inactive. Moreover, the result in assay [7], in [9], in assay [10], in assay [11], in [12] and in assay [14] was inactive. For the same compound, the outcome in assay [16], in assay [20] and in [18] was inactive.

Source of the values: PubChem BioAssay (EPA / NIEHS).
